Measured values as given in PubChem BioAssay (NCI).
“And” between values parts separate entries of the source, which are not always exact repeats. Equal values may be shown once. Compounds without any hit were thinned out: in the full panel of roughly 83,000, 20% have a hit.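 Single-concentration screen, 48 h exposure, 96-well plates. Endpoint: percent growth. Below 10 = active.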 The source made the active and inactive calls.

Assays:
Experiment in all cases: NCI-60 one-dose screen, 48 h (100 = growth as untreated, 0 = no growth, -100 = all killed)
Conditions in all cases: 10 µM unless noted
HCT-15 colon = test system: HCT-15 colon
HT29 colon = test system: HT29 colon
SNB-75 CNS = test system: SNB-75 CNS
SNB-19 CNS = test system: SNB-19 CNS
U251 CNS = test system: U251 CNS
PC-3 prostate = test system: PC-3 prostate
SK-MEL-5 melanoma = test system: SK-MEL-5 melanoma
UACC-62 melanoma = test system: UACC-62 melanoma
LOX IMVI melanoma = test system: LOX IMVI melanoma
SK-MEL-28 melanoma = test system: SK-MEL-28 melanoma

Measured: growth

O=C(O)Cc1cc(=O)[nH]n(-c2ccccc2)c1=O
inactive: HCT-15 colon 107% | HT29 colon 103% | SNB-75 CNS 91.3% | SNB-19 CNS 119% | U251 CNS 99.9% | PC-3 prostate 94% | SK-MEL-5 melanoma 107% | UACC-62 melanoma 101% | LOX IMVI melanoma 100% | SK-MEL-28 melanoma 110%

CCOC(=O)CN1CCC(C(=O)OCC)CC1
inactive: HCT-15 colon 125% | HT29 colon 104% | SNB-75 CNS 106% | SNB-19 CNS 110% | U251 CNS 107% | PC-3 prostate 88.8% | SK-MEL-5 melanoma 103% | UACC-62 melanoma 94.6% | LOX IMVI melanoma 99.3% | SK-MEL-28 melanoma 108%

CC(C)(C)C1CCC(=NO)CC1 (stereo not given)
inactive: HCT-15 colon 106% | HT29 colon 95% | SNB-75 CNS 85.6% | SNB-19 CNS 96% | U251 CNS 99.9% | PC-3 prostate 86.7% | SK-MEL-5 melanoma 104% | UACC-62 melanoma 99.4% | LOX IMVI melanoma 99.8% | SK-MEL-28 melanoma 110%

CC1=CC(=O)C=CC1=Nc1ccc(N(C)C)cc1
inactive: HCT-15 colon 96.8% and 32.4% | HT29 colon 105% and 45.1% | SNB-75 CNS 123% and 76.4% | SNB-19 CNS 97.1% and 73.4% | U251 CNS 21.2% | PC-3 prostate 56% and 12.1% | SK-MEL-5 melanoma 89.4% and 17.6% | UACC-62 melanoma 88.1% and 18.2% | LOX IMVI melanoma 83.4% | SK-MEL-28 melanoma 96.8% and 74.7%

CCCCNC(=O)c1ccccc1C
inactive: HCT-15 colon 93.4% | HT29 colon 102% | SNB-75 CNS 99% | SNB-19 CNS 98.2% | U251 CNS 99.3% | PC-3 prostate 88.2% | SK-MEL-5 melanoma 93.3% | UACC-62 melanoma 101% | LOX IMVI melanoma 96.9% | SK-MEL-28 melanoma 101%

O=C(O)COc1ccccc1F
inactive: HCT-15 colon 113% | HT29 colon 113% | SNB-75 CNS 94.4% | SNB-19 CNS 107% | U251 CNS 109% | SK-MEL-5 melanoma 95% | UACC-62 melanoma 101% | LOX IMVI melanoma 96.5% | SK-MEL-28 melanoma 112%

COc1ccc(C(=O)C(O)c2ccc(OC)cc2)cc1 (stereo not given)
inactive: HCT-15 colon 110% and 107% | HT29 colon 106% and 111% | SNB-75 CNS 98% and 94.1% | SNB-19 CNS 109% and 111% | U251 CNS 105% and 95.7% | SK-MEL-5 melanoma 105% | UACC-62 melanoma 100% and 105% | LOX IMVI melanoma 96.4% and 98.4% | SK-MEL-28 melanoma 114% and 109%

C/C(=C\c1ccccc1)C(O)C(=O)c1nc2ccc([N+](=O)[O-])cc2[nH]c1=O (stereo not given)
inactive: HCT-15 colon 100% | HT29 colon 102% | SNB-75 CNS 88.6% | SNB-19 CNS 85.5% | U251 CNS 83.2% | SK-MEL-5 melanoma 82.6% | UACC-62 melanoma 72.3% | LOX IMVI melanoma 75.9% | SK-MEL-28 melanoma 112%

O=C(OCc1ccccc1)c1ccccc1
inactive: HCT-15 colon 114% and 103% | HT29 colon 114% and 87.8% | SNB-19 CNS 101% and 92.1% | U251 CNS 99.8% and 105% | PC-3 prostate 107% and 85.4% | SK-MEL-5 melanoma 104% and 101% | UACC-62 melanoma 92.6% and 102% | LOX IMVI melanoma 96.2% | SK-MEL-28 melanoma 106% and 120%

Nc1nc(-c2ccccn2)cc(-c2cc(-c3ccccn3)nc(N)n2)n1
inactive: HCT-15 colon 97% | HT29 colon 120% | SNB-19 CNS 101% | U251 CNS 109% | PC-3 prostate 99.3% | SK-MEL-5 melanoma 105% | UACC-62 melanoma 102% | LOX IMVI melanoma 96.5% | SK-MEL-28 melanoma 113%
